Sampled rows, rich in hits. Any-hit rate of the full collection: about 2.8%.
SENP6 inh = blocks the human protease SENP6. Recombinant SENP6 catalytic domain, aminoluciferin luminescence. inhibition, % at 10 µM. actives 1.8% (n = 330,000);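 active = inhibition above about 50% at the single tested dose, limit read from the data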
Target sequence (Q9GZR1 628-1112 limits assumed): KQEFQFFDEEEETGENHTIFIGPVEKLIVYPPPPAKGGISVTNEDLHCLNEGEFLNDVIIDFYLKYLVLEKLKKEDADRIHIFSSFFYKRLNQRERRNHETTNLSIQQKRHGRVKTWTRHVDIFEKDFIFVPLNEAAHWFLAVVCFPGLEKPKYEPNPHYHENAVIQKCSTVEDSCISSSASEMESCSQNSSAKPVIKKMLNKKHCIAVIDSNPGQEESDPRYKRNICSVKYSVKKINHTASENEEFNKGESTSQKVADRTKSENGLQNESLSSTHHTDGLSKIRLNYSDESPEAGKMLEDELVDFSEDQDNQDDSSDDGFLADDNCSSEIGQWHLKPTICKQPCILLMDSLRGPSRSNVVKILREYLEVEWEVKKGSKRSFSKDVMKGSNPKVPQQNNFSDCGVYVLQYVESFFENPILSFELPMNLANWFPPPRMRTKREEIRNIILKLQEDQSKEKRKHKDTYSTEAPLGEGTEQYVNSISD
SENP8 block-1 = SENP8 (human) protease inhibition; Q96LD8; recombinant SENP8, Nedd8 substrate fluorescence; inhibition, % at 20 µM; actives 0.64% (n = 360,000); AID 602440; in the data active = inhibition mostly above about 40%, no sharp cut-off; inactive = mostly below about 27%
SENP7 block = SENP7 protease inhibition; Q9BQF6; recombinant SENP7, Z-RLRGG-aminoluciferin luminescence, 40 min; inhibition, % at 5 µM; actives 1.5% (n = 330,000); AID 434973;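 active = inhibition above about 50% at the single test dose, limit read from the data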
SENP8 block-2 = blocks the human protease SENP8. Q96LD8. purified SENP8, Z-RLRGG-aminoluciferin cleavage, luminescence. inhibition, % at 10 µM. actives 1.2% (n = 330,000); in the data active = inhibition above about 50%
HSP90 refold inh = HSP90 refolding inhibition in rabbit reticulocyte lysate | actives 0.91% (n = 290,000) | luciferase refolding luminescence, 3 h | inhibition, % at 5.6 µM;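 active = inhibition above the screen-wide mean plus 3 SD, computed separately per campaign, cut at about 16% in these data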;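 note: inhibitors lower the luminescence because luciferase stays unfolded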
SENP8 conf = confirmation of human SENP8 protease inhibitors; shares compounds with SENP7 block; Recombinant SENP8, Z-RLRGG-aminoluciferin luminescence, 60 min; inhibition, % at 12.5 µM; actives 40% (n = 6,200); AID 488912;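 active = mean inhibition across replicates above about 50%, limit read from the data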
SENP6 conf = confirmation of human SENP6 protease inhibitors; shares compounds with SENP7 block; recombinant SENP6, Z-RLRGG-aminoluciferin luminescence; inhibition, % at 12.5 µM; actives 58% (n = 6,200)
SENP7 confirm = human SENP7 inhibition, confirmed; AID 488917; shares compounds with SENP7 block; recombinant SENP7, Z-RLRGG-aminoluciferin luminescence, 40 min; inhibition, % at 12.5 µM; actives 69% (n = 6,200)
Casp3 SENP sel = inhibits human caspase-3 in SENP selectivity test; actives 60% (n = 6,200); inhibition, % at 12.5 µM; purified caspase-3, Z-DEVD-aminoluciferin luminescence, 60 min; shares compounds with SENP7 block;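 active = mean inhibition above about 50%, limit read from the data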
Luc interf = interferes with luciferase luminescence in SENP counter-screen; shares compounds with SENP7 block; Pre-incubated SENP8/Z-RLRGG-aminoluciferin, luciferase luminescence interference; inhibition, % at 12.5 µM; actives 39% (n = 6,200);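 active = mean inhibition above about 50% when retested at one dose, limit read from the data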
Of the large screens only hits and unclear results are named; the others gave an inactive call (follow-up assays come after a bar, where shown).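 Rule for the calls, unless noted: active = mean inhibition above about 50% in the one-dose retest (limit read from the data); inactive = the rest.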

O=C(c1ccc(Cl)cc1)C12CN3CN(CN(C3)C1)C2	none
COc1ccc(Cc2nccc3cc(OC)c(OC)cc23)cc1OC	SENP6 inh 63.9, SENP8 block-1 55.4 | SENP8 conf inactive | SENP6 conf inactive | SENP7 confirm inactive | Casp3 SENP sel inactive | Luc interf inactive
CC(C)OCCCNC(=O)c1c(N)n(Cc2cccs2)c2nc3ccccc3nc12	SENP6 inh 64 | SENP8 conf inactive | SENP6 conf inactive | SENP7 confirm inactive | Casp3 SENP sel inactive | Luc interf inactive
c1ccc2c(NC3=NCCS3)cccc2c1	SENP6 inh 76, SENP7 block 61, SENP8 block-2 88 | SENP8 conf inactive | SENP6 conf inactive | SENP7 confirm inactive | Casp3 SENP sel inactive | Luc interf inactive
CN(C)C(=O)Oc1ccc(OC(=O)c2ccccc2)cc1	SENP6 inh 90, SENP8 block-2 81 | SENP8 conf 65 | SENP6 conf 89 | SENP7 confirm 98 | Casp3 SENP sel 92 | Luc interf 51
CC(C)CCNC(=O)c1c(N)n(Cc2ccc3c(c2)OCO3)c2nc3ccccc3nc12	SENP6 inh 72.0, SENP7 block 57.6, SENP8 block-2 81.8 | SENP8 conf inactive | SENP6 conf inactive | SENP7 confirm inactive | Casp3 SENP sel inactive | Luc interf inactive
COC(=O)C1=C(c2ccc(F)cc2OCc2ccccc2)C[C@@H]2CC[C@H]1N2C(=O)N1CCOCC1	none (no result: HSP90 refold inh)
COc1ccc(/C=C/C2=CCN(C)CC2)cc1	none
O=C(Nc1ccc(Cl)c(Cl)c1)c1ccco1	SENP6 inh 56.5, SENP8 block-2 51.2 | SENP8 conf 59.6 | SENP6 conf 57.6 | SENP7 confirm 85.0 | Casp3 SENP sel inactive | Luc interf inactive
CNC(=O)Oc1cccc(-c2cn3cc(Cl)ccc3n2)c1	SENP6 inh 85.3, SENP7 block 83.2, SENP8 block-2 83.2, HSP90 refold inh 48.9 | SENP8 conf 92.4 | SENP6 conf 94.7 | SENP7 confirm 101.7 | Casp3 SENP sel 94.8 | Luc interf 92.0
COc1ccccc1-n1c(-c2ccccc2)nc2ccccc2c1=O	none
CCOC(=O)c1c(N)n(CCCOC(=O)c2ccco2)c2nc3ccccc3nc12	none
CN1CC[C@@]2(C)c3cc(O)ccc3N(C)C2O1 (stereo partly drawn)	SENP6 inh 57.1 (no result: HSP90 refold inh) | SENP8 conf inactive | SENP6 conf 55.7 | SENP7 confirm inactive | Casp3 SENP sel inactive | Luc interf inactive
CCCCCn1c(NC(=O)c2ccco2)c(C(=O)OCC)c2nc3ccccc3nc21	SENP6 inh 79, SENP8 block-2 80 | SENP8 conf inactive | SENP6 conf inactive | SENP7 confirm inactive | Casp3 SENP sel inactive | Luc interf inactive
Cc1c(C(=O)N2CCC3(CC2)OCCO3)oc2ccc(S(=O)(=O)N3CCCCC3)cc12	none
Clc1cccc(Cl)c1NC1=NCCS1	none (no result: SENP6 inh, SENP7 block, SENP8 block-2, HSP90 refold inh)
Nc1c2c(nc3sc4c(c13)CCCC4)CCCC2	none
O=C(N/N=C/c1c(O)n(-c2ccccc2)c(=S)[nH]c1=O)c1ccccc1	none
COc1ccc(Cn2c(N)c(C(=O)NCc3ccco3)c3nc4ccccc4nc32)cc1OC	SENP6 inh 74.4, SENP8 block-2 52.3 | SENP8 conf inactive | SENP6 conf inactive | SENP7 confirm inactive | Casp3 SENP sel inactive | Luc interf inactive
CCOC(=O)C1(CCc2ccccc2)CCN(C(C)CSC)CC1 (stereo not drawn)	none (no result: SENP6 inh, SENP7 block, SENP8 block-2)
CCCNC(=O)c1c(N)n(Cc2ccc3c(c2)OCO3)c2nc3ccccc3nc12	SENP6 inh 53.8, SENP8 block-2 52.9 | SENP8 conf inactive | SENP6 conf inactive | SENP7 confirm inactive | Casp3 SENP sel inactive | Luc interf inactive
CCC(COC(=O)NC)NC(=O)Oc1cccc(C)c1 (stereo not drawn)	none

Source: PubChem
